# Compound activity: PubChem BioAssay, National Center for Advancing Translational Sciences (NCATS)
# Sfp PPTase inh = qHTS Assay for Inhibitors of Bacillus subtilis Sfp phosphopantetheinyl transferase (PPTase); Potency, µM, most hits filed as inhibitors; Biochemical Sfp PPTase activity, qHTS; 4'-phosphopantetheinyl transferase ffp (Bacillus subtilis), Q9F4F7; 310,000 compounds, 3.5% hits;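 also: the enzyme is Sfp with the accession as filed and its product quenches rhodamine fluorescence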
#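 Sfp 15 nM + cpd, 15 min RT; start w/ rhodamine-CoA 5 uM, BHQ-2-YbbR 12.5 uM (final); 50 mM Hepes pH 7.6, 10 mM MgCl2, 0.01% NP-40, 0.01% BSA; read 525/598 nm at 0 and 30 min.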
# rTrxR1 inhibitor = qHTS Assay for Inhibitors of Mammalian Selenoprotein Thioredoxin Reductase 1 (TrxR1): qHTS | 390,000 compounds, 1% hits | Potency, µM (series often up to 114 µM), most hits filed as inhibitors | recombinant rTrxR1, NADPH fluorescence consumption, selenite substrate; also: nearly all actives have a fitted effect of over 65% in size
#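 Rat TrxR1 (90 nM in the dispensed reagent) was pre-reduced with 400 uM NADPH for 5 min at room temperature, then incubated with compound for 15 min. After 400 uM selenite was added, NADPH fluorescence (Ex 340/Em 450 nm) was followed for 8 min.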
# TrxR1 substrate = qHTS Assay for Substrates of Mammalian Selenoprotein Thioredoxin Reductase 1 (TrxR1): qHTS; Thioredoxin reductase 1, cytoplasmic (Rattus norvegicus), O89049; purified TrxR1 substrate turnover, NADPH consumption readout; Potency, µM (titrated, usually from 114 µM); 390,000 compounds, 0.01% hits; also: nearly all actives have a fitted effect of over 50% in size
#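 Rat TrxR1, dispensed at 90 nM, was prereduced with 400 uM NADPH (final) for 5 min at ~22 deg C, then incubated with compound 15 min before 400 uM selenite. A first-read NADPH fluorescence drop versus no-compound background flagged substrates.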
# mIDH1 inhibitor = qHTS for Inhibitors of mutant isocitrate dehydrogenase 1 (IDH1): qHTS; Isocitrate dehydrogenase [NADP] cytoplasmic (Homo sapiens), O75874; IDH1-R132H enzyme, NADPH consumption, diaphorase/resazurin fluorescence; AID 602179, 2012; Potency, µM (doses to about 76.6 µM), usual class: inhibitors; 390,000 compounds, 0.093% hits; also: nearly all actives have a fitted effect of over 65% in size
#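 IDH1-R132H (0.5 ug/mL) preincubated 30 min with compound, then NADPH (0.016 mM) and alpha-KG (2 mM) added; 80 min at RT, pH 7.5. Remaining NADPH coupled via diaphorase/resazurin to fluorescence (540/590 nm); concentration-response curves normalized to no-enzyme control.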
# PLK1 PBD inh = qHTS for Inhibitors of PLK1-PDB (polo-like kinase 1 - polo-box domain): Primary Screen | Plk1 PBD binding of FITC phosphopeptide, fluorescence polarization | AID 720504, 2013 | Potency, µM, usual class: inhibitors | 360,000 compounds, 2.8% hits | Serine/threonine-protein kinase PLK1 (Homo sapiens), P53350; also: series mostly up to about 57 µM; nearly all actives have a fitted effect of over 65% in size
# Target sequence (P53350 whole entry, looked up, the tested form may be a part): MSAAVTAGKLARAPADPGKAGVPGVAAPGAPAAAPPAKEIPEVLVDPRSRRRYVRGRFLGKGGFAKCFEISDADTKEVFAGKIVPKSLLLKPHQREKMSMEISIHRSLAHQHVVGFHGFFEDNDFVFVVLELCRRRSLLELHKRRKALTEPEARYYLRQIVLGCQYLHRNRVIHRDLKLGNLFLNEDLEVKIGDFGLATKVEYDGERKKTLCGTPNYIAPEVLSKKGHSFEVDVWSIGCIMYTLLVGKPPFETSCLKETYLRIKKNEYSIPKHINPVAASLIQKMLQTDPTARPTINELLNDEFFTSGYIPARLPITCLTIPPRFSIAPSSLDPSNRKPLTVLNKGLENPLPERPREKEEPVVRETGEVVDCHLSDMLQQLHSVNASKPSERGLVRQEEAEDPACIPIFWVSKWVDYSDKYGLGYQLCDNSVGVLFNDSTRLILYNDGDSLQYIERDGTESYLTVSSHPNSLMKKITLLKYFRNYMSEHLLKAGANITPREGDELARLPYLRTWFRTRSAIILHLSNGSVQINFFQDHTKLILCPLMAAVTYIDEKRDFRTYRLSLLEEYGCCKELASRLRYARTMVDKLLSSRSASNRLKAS
# VDR inhibitor = Inhibitors of the vitamin D receptor (VDR): qHTS; VDR-SRC2-3 peptide fluorescence polarization, 2 h; Vitamin D3 receptor (Homo sapiens), P11473; Potency, µM, actives largely listed as inhibitors; 400,000 compounds, 0.93% hits
#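 Inhibition of the VDR/SRC2-3 peptide interaction is quantified by fluorescence polarization. Compounds (23 nl, pintool) incubate with the reagents for 2 hours at ambient room temperature.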
# Numbers stand for hits; . = inactive; ? = inconclusive; / = no result given; ! = not confirmed by another sample; [ ] = another dose, or the depositor's remark. Shown are actives, neighbours in structure and some others; about 5.2% of the full set was active somewhere. Calls follow the shape of the dose curve; as a rule, active = well fitted curve in the direction sought with a large enough effect; inconclusive = small, poorly fitted or top-dose-only effect, or another doubt; inactive = no such curve, though single readings can be large; an effect the other way counts as inactive or inconclusive.
SMILES,Sfp PPTase inh,rTrxR1 inhibitor,TrxR1 substrate,mIDH1 inhibitor,PLK1 PBD inh,VDR inhibitor
O=c1[nH]c(SCc2ccccc2)ncc1S(=O)(=O)c1ccccc1,/,.,.,/,/,.
COc1ccc(Br)cc1S(=O)(=O)N1CCCC1,.,.,.,.,2.99µM,.
COc1ccc(C2=NN(C(=O)CCC(=O)O)C(c3ccc(OC)cc3)C2)cc1 (stereo not drawn),.,.,.,.,.,.
Cc1[nH][nH]c(=O)c1C(c1ccc([N+](=O)[O-])cc1)c1c(C)[nH][nH]c1=O,.,?,.,.,27µM,?
O=C1NC(Cc2ccccc2)c2nc3cc(Cl)ccc3c(=O)n2-c2ncccc21 (stereo not drawn),/,/,/,.,.,/
CCn1c2ccccc2c2cc(NC(C)=O)ccc21,.,.,.,.,.,.
CCOc1ccccc1C1CC(=O)NC(SCC)=C1C#N (stereo not drawn),.,.,.,.,.,.
COc1cc(C2NC(=S)NC(c3ccccc3)=C2C(C)=O)cc(Cl)c1OCC(=O)O (stereo not drawn),89µM,.,.,.,.,.
NC(=O)C1CCN(c2nc3c(S(=O)(=O)c4ccccc4)nnn3c3ccccc23)CC1,.,.,.,.,.,.
CC1(C)Cc2c(C#N)c(N3CCOCC3)nc(-c3ccccc3)c2CO1,.,.,.,.,.,.
CCOC(=O)C1(Cc2ccccc2)CCCN(C(=O)c2cnn(CC)c2)C1 (stereo not drawn),.,.,.,.,23.8µM,.
COc1ccc(-c2ccc(CCC(=O)O)n2-c2ccccc2C(F)(F)F)cc1,/,.,.[11.4 µM],.,/,.
Cn1cnc([N+](=O)[O-])c1SCC(=O)NN,56.2µM,.,.,.,.,.
CCN1CCN(C(=O)/C=C/c2ccc(C(C)C)cc2)CC1,/,.,.,.,.,.
COc1ccc(-c2nc3ccccc3nc2-c2ccccc2)cc1,.,.,.,.,21.2µM,?
C[C@@H](C(=O)Nc1nc(-c2ccccn2)cs1)N1C(=O)C2CCCCC2C1=O (stereo partly drawn),50µM,.,.,.,17µM,?
Cc1cc(N2CCN(C)CC2)nc(=S)[nH]1,50.1µM,.,.,.,.,.
CCOC(=O)N1CCN(c2cc(=O)n(-c3ccc(C)cc3)c(=O)[nH]2)CC1,.,?,.,.,.,.
O=c1oc2c3c4c(cc2s1)CCCN4CCC3,18µM,.,.,.,27µM,79µM
O=C(CN1CC(=O)Oc2ccccc21)OCC(=O)c1cccc(Br)c1,71µM,.,.,.,.,.
Cc1ccccc1-n1cc[nH]c1=S,.,.,.,.,?,.
COc1ccc(N=C2C(=S)N(c3ccc(OC)cc3)C(=NS(=O)(=O)c3ccccc3)N2c2ccccc2)cc1,/,.[11.4 µM],.[11.4 µM],.,3µM,?
c1ncc(-c2ccoc2)c(NC2CC2)n1,79µM,/,/,/,/,50µM
O=C(O)CC(c1ccccc1)c1ccc2c(c1)OCO2 (stereo not drawn),/,/,/,.,.,/
CN(CC1CCCN(CCc2ccccc2F)C1)C(=O)c1cc2ccccc2o1 (stereo not drawn),/,/,/,.,.,/
CCOc1ccccc1N(C)C(=O)CCS(=O)(=O)c1ccc2c(c1)NC(=O)C(C)S2 (stereo not drawn),.,71µM,.,.,27µM,?
Oc1ccc(/C=N/Nc2ccc3ccccc3c2)c(O)c1,50µM,.,.,.,?,?
O=C1NC(=S)S/C1=C\c1cccc([N+](=O)[O-])c1,/,.,.,.,.,?
